Assay outcomes (PubChem)
SF1 inhibitor = inhibitors of human SF-1, primary screen, cell-based, CHO-K1, Gal4-SF-1 LBD, luciferase luminescence; Steroidogenic factor 1 (Homo sapiens), Q13285; CHO-K1 Gal4-SF-1 LBD luciferase reporter; inhibition, % at 10 µM; 65,000 compounds, 0.55% hits;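 active = inhibition above the mean inhibition of all tested compounds plus 3 SD, cut at about 48% in these data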
Large screens that a line does not name were inactive. This is one part of a sample in which hits are shown more often than they occur.

O=c1[nH]c(=O)n(CCc2ccc(F)cc2)c(O)c1C=NCCCN1CCOCC1	none
O=c1c2ccccc2[nH]c(=S)n1-c1ccc2c(c1)OCO2	none
O=C(Cn1c2c(c(-c3ccccc3Cl)cc1=O)CCC2)N1CCC2(CC1)OCCO2	none
Cc1cccc(NC(=O)CSc2nnc([C@@H](N)Cc3c[nH]c4ccccc34)o2)c1C	none
CCn1nc(-c2cccs2)nc2c(=O)n(C)c(=O)nc1-2	SF1 inhibitor 96
CC(=NCC1CCCO1)c1c(O)n(-c2ccc(Cl)cc2)c(=O)[nH]c1=O (configuration not stated)	none
CCOC(=O)C1=C(C)OC(N)=C(C(=O)OCC)C12C(=O)Nc1ccc(Br)cc12 (configuration not stated)	none
N[C@@H](Cc1c[nH]c2ccccc12)c1nnc(SCc2ccc(F)cc2)o1	none
COc1cc(CN2CCN(c3cc(C)ccc3C)CC2)ccc1O	SF1 inhibitor 66.8
O=c1cccc2n1CC1CC2CN(C(c2cccc(F)c2)c2sc3ncnn3c2O)C1 (configuration not stated)	none
CC1(C)CN=C(Nc2nc3ccccc3s2)S1	none
COc1cccc(C2=NOC(C(=O)N3CCC4(CC3)OCCO4)C2)c1 (configuration not stated)	none
COc1ccccc1-n1c(-c2ccoc2)nc2ccccc2c1=O	none
COc1cc2nc(CN3CC=C(c4ccccc4)CC3)[nH]c(=O)c2cc1OC	SF1 inhibitor 88
Cc1cccc(-n2c(CN3C(=O)c4ccccc4C3=O)nc3ccccc3c2=O)n1	none
